Test results published in PubChem BioAssay AID1159580 (chemical genetic matrix, 2015).
Among all 5,500 compounds or so, about 2,000 (36%) were called active. Not shown: some 18% with an inconclusive outcome. Rule as the data show it: active = normalized growth mostly below about 0.91 (no sharp cut-off); inconclusive = no clear call, values can overlap the other calls; inactive = mostly above about 0.92. The list shows a part of the results.

Experiment: chemical genetic growth profiling, strain panel (AID 1159580);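 also: tested at 20 µM; growth read once vehicle control cultures reached saturation at 30 °C; 1 = growth at the plate median or of vehicle wells; lower values mean less growth of the strain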
Settings: growth OD

Measured: normalized growth

O=C1C=CC(=C(c2ccc(O)cc2)c2ccc(O)cc2)C=C1
inactive: S. cerevisiae deletion strains, locus YJR075W, strain HOC1, hits give low values 1.02 | S. cerevisiae deletion strains, locus YKL009W, strain mrt4, hits give low values 0.995 | S. cerevisiae deletion strains, locus YKL068W, hits give low values 0.997 | S. cerevisiae deletion strains, locus YKL085W, strain MDH1 (second series), hits give low values 0.994 | S. cerevisiae deletion strains, locus YKL085W, strain MDH1, hits give low values 0.994 | S. cerevisiae deletion strains, locus YKL160W, strain elf1, hits give low values 1.01 | S. cerevisiae deletion strains, locus YKL190W, strain CNB1, hits give low values 0.994 | S. cerevisiae deletion strains, locus YKR001C, strain vps1, hits give low values 0.986 | S. cerevisiae deletion strains, locus YKR026C, strain gcn3, hits give low values 0.975 | S. cerevisiae deletion strains, locus YKR091W, strain srl3, hits give low values 0.989 | S. cerevisiae deletion strains, locus YLL001W, strain dnm1, hits give low values 0.976 | S. cerevisiae deletion strains, locus YLL026W, hits give low values 0.996 | S. cerevisiae deletion strains, locus YLL041C, strain sdh2, hits give low values 0.991 | S. cerevisiae deletion strains, locus YLR027C, strain aat2, hits give low values 0.998 | S. cerevisiae deletion strains, locus YLR039C, strain RIC1, hits give low values 1.04 | S. cerevisiae deletion strains, locus YLR058C, strain SHM2, hits give low values 0.991 | S. cerevisiae deletion strains, locus YLR102C, strain apc9, hits give low values 0.994 | S. cerevisiae deletion strains, locus YLR113W, strain HOG1, hits give low values 1.03 | S. cerevisiae deletion strains, locus YLR221C, strain rsa3, hits give low values 0.983 | S. cerevisiae deletion strains, locus YLR258W, strain gsy2, hits give low values 1.01 | S. cerevisiae deletion strains, locus YLR262C, strain YPT6 (second series), hits give low values 0.972 | S. cerevisiae deletion strains, locus YLR262C, strain YPT6, hits give low values 1.02 | S. cerevisiae deletion strains, locus YLR268W, strain sec22, hits give low values 1.02 | S. cerevisiae deletion strains, locus YLR320W, strain mms22, hits give low values 0.972 | S. cerevisiae deletion strains, locus YLR330W, strain CHS5, hits give low values 0.995 | S. cerevisiae deletion strains, locus YLR342W, strain FKS1 (second series), hits give low values 0.972 | S. cerevisiae deletion strains, locus YLR342W, strain FKS1, hits give low values 0.991 | S. cerevisiae deletion strains, locus YLR357W, strain rsc2, hits give low values 0.999 | S. cerevisiae deletion strains, locus YLR370C, strain arc18, hits give low values 0.964 | S. cerevisiae deletion strains, locus YLR371W, strain rom2, hits give low values 0.985 | S. cerevisiae deletion strains, locus YLR384C, strain iki3, hits give low values 0.986 | S. cerevisiae deletion strains, locus YLR418C, strain cdc73, hits give low values 0.999 | S. cerevisiae deletion strains, locus YML016C, strain PPZ1, hits give low values 0.991 | S. cerevisiae deletion strains, locus YML032C, strain rad52, hits give low values 0.98 | S. cerevisiae deletion strains, locus YML120C, strain ndi1, hits give low values 1.01 | S. cerevisiae deletion strains, locus YML124C, strain tub3, hits give low values 0.983 | S. cerevisiae deletion strains, locus YMR058W, strain fet3, hits give low values 0.982 | S. cerevisiae deletion strains, locus YMR078C, strain ctf18, hits give low values 0.98 | S. cerevisiae deletion strains, locus YMR125W, strain sto1, hits give low values 0.974 | S. cerevisiae deletion strains, locus YMR129W, hits give low values 0.987 | S. cerevisiae deletion strains, locus YMR205C, strain PFK2, hits give low values 0.995 | S. cerevisiae deletion strains, locus YMR223W, strain ubp8, hits give low values 0.982 | S. cerevisiae deletion strains, locus YMR231W, strain pep5, hits give low values 0.98 | S. cerevisiae deletion strains, locus YMR263W, strain SAP30, hits give low values 1.02 | S. cerevisiae deletion strains, locus YMR307W, strain GAS1, hits give low values 0.945 | S. cerevisiae deletion strains, locus YNL067W, strain RPL9B, hits give low values 1.03 | S. cerevisiae deletion strains, locus YNL071W, strain lat1, hits give low values 0.971 | S. cerevisiae deletion strains, locus YNL128W, strain TEP1, hits give low values 1.02 | S. cerevisiae deletion strains, locus YNL153C, strain GIM3, hits give low values 1.01 | S. cerevisiae deletion strains, locus YNL183C, strain NPR1, hits give low values 0.986 | S. cerevisiae deletion strains, locus YNL209W, strain ssb2, hits give low values 0.985 | S. cerevisiae deletion strains, locus YNL233W, strain BNI4, hits give low values 0.999 | S. cerevisiae deletion strains, locus YNL248C, strain rpa49, hits give low values 0.966 | S. cerevisiae deletion strains, locus YNL250W, strain rad50, hits give low values 0.984 | S. cerevisiae deletion strains, locus YNL271C, strain bni1, hits give low values 0.992 | S. cerevisiae deletion strains, locus YNL298W, strain CLA4, hits give low values 0.981 | S. cerevisiae deletion strains, locus YNL307C, strain MCK1, hits give low values 0.98 | S. cerevisiae deletion strains, locus YNL322C, strain KRE1 (second series), hits give low values 0.951 | S. cerevisiae deletion strains, locus YNL322C, strain KRE1, hits give low values 1.01 | S. cerevisiae deletion strains, locus YNR049C, strain mso1, hits give low values 0.979 | S. cerevisiae deletion strains, locus YNR052C, strain pop2, hits give low values 0.966 | S. cerevisiae deletion strains, locus YOL006C, strain TOP1, hits give low values 1.02 | S. cerevisiae deletion strains, locus YOL012C, strain htz1 1.83 | S. cerevisiae deletion strains, locus YOL147C, strain pex11, hits give low values 0.985 | S. cerevisiae deletion strains, locus YOR001W, strain rrp6, hits give low values 0.96 | S. cerevisiae deletion strains, locus YOR061W, strain CKA2, hits give low values 1 | S. cerevisiae deletion strains, locus YOR069W, strain VPS5, hits give low values 1.02 | S. cerevisiae deletion strains, locus YOR070C, strain gyp1, hits give low values 1 | S. cerevisiae deletion strains, locus YOR080W, strain dia2, hits give low values 0.986 | S. cerevisiae deletion strains, locus YOR083W, strain WHI5, hits give low values 1.02 | S. cerevisiae deletion strains, locus YOR106W, strain vam3, hits give low values 0.984 | S. cerevisiae deletion strains, locus YOR136W, strain idh2, hits give low values 0.982 | S. cerevisiae deletion strains, locus YOR144C, strain elg1, hits give low values 0.985 | S. cerevisiae deletion strains, locus YOR184W, strain ser1, hits give low values 0.988 | S. cerevisiae deletion strains, locus YOR231W, strain MKK1, hits give low values 1.04 | S. cerevisiae deletion strains, locus YOR265W, strain rbl2, hits give low values 0.978 | S. cerevisiae deletion strains, locus YOR270C, strain vph1, hits give low values 0.926 | S. cerevisiae deletion strains, locus YOR290C, strain snf2, hits give low values 1.01 | S. cerevisiae deletion strains, locus YOR316C, strain cot1, hits give low values 0.984 | S. cerevisiae deletion strains, locus YPL051W, strain arl3, hits give low values 0.987 | S. cerevisiae deletion strains, locus YPL055C, strain LGE1, hits give low values 1.06 | S. cerevisiae deletion strains, locus YPL078C, strain atp4, hits give low values 0.973 | S. cerevisiae deletion strains, locus YPL106C, strain sse1, hits give low values 0.994 | S. cerevisiae deletion strains, locus YPL240C, strain hsp82, hits give low values 0.973 | S. cerevisiae deletion strains, locus YPL241C, strain CIN2, hits give low values 1.02 | S. cerevisiae deletion strains, locus YPL256C, strain CLN2, hits give low values 1.05 | S. cerevisiae deletion strains, locus YPR119W, strain clb2, hits give low values 0.979 | S. cerevisiae deletion strains, locus YPR141C, strain kar3, hits give low values 0.992 | S. cerevisiae deletion strains, locus YPR163C, strain tif3, hits give low values 0.989 | S. cerevisiae deletion strains, locus YPR167C, strain met16, hits give low values 0.991 | S. cerevisiae deletion strains, strain wtn01, hits give low values 0.991 | S. cerevisiae strains, strain wild type, hits give low values 0.994
